In PubChem BioAssay (NCI):
The panel holds about 83,000 compounds, 20% with a hit somewhere; the sample as a whole holds those more often.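 The endpoint reported here, percent growth, reads 100 for growth as untreated, 0 for no net growth and -100 for all cells dead.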 Values without a mark were called inactive. The source made the active and inactive calls. Rule for the calls: active = growth percent below 10; inactive = the rest.

Experiments:
Test in all cases: NCI-60 one-dose screen, 48 h (100 = growth as untreated, 0 = no growth, -100 = all killed)
Settings in all cases: 10 µM unless noted
HCT-15 colon = system: HCT-15 colon
HT29 colon = system: HT29 colon
SNB-75 CNS = system: SNB-75 CNS
SNB-19 CNS = system: SNB-19 CNS
U251 CNS = system: U251 CNS
PC-3 prostate = system: PC-3 prostate
SK-MEL-5 melanoma = system: SK-MEL-5 melanoma
UACC-62 melanoma = system: UACC-62 melanoma
LOX IMVI melanoma = system: LOX IMVI melanoma
SK-MEL-28 melanoma = system: SK-MEL-28 melanoma
SK-MEL-2 melanoma = system: SK-MEL-2 melanoma
SN12C renal = system: SN12C renal
UO-31 renal = system: UO-31 renal
TK-10 renal = system: TK-10 renal
ACHN renal = system: ACHN renal
CAKI-1 renal = system: CAKI-1 renal
A498 renal = system: A498 renal
CCRF-CEM leukemia = system: CCRF-CEM leukemia
MOLT-4 leukemia = system: MOLT-4 leukemia
EKVX NSCLC = system: EKVX NSCLC

SMILES	growth (HCT-15 colon)	growth (HT29 colon)	growth (SNB-75 CNS)	growth (SNB-19 CNS)	growth (U251 CNS)	growth (PC-3 prostate)	growth (SK-MEL-5 melanoma)	growth (UACC-62 melanoma)	growth (LOX IMVI melanoma)	growth (SK-MEL-28 melanoma)	growth (SK-MEL-2 melanoma)	growth (SN12C renal)	growth (UO-31 renal)	growth (TK-10 renal)	growth (ACHN renal)	growth (CAKI-1 renal)	growth (A498 renal)	growth (CCRF-CEM leukemia)	growth (MOLT-4 leukemia)	growth (EKVX NSCLC)
COc1cc(C(=O)N/N=C/c2cc3cc(OCc4ccccc4)ccc3nc2OC)cc(OC)c1OC	80.3%	82.9%	77.7%	90.3%	84.8%	68.1%	63.7%	84.3%	81.9%	100%	85.4%	87.9%	81%	72.1%	95.2%	98.2%	95.6%	65.9%	62.5%	–
O=C(Cc1ccc2c(c1)OCCO2)Nc1nc2ccc(F)cc2s1	77.2%	105%	84.5%	116%	103%	93.2%	–	102%	93.8%	111%	70.5%	70.5%	62.5%	117%	98%	111%	104%	87.3%	95.1%	93.8%
CCCCN(C)N=Nc1ccc(C(N)=O)cc1	114%	107%	97.3%	105%	108%	103%	–	98.7%	107%	104%	107%	96.7%	57.1%	111%	107%	59%	89.7%	110%	87.7%	96.2%
O=C(CCCCCCSc1nc(-c2ccccc2)cc(-c2ccccc2)n1)NO	32.6%	8.32% (active)	21.2%	47.3%	35%	49.7%	–	12.8%	3.67% (active)	39.9%	74%	70.1%	22.3%	27.2%	23%	13.7%	50%	2.47% (active)	5.23% (active)	57.1%
Cc1ccc2c(-c3cc(-c4ccccc4)nc(N)c3C#N)cc(=O)oc2c1	105%	90.1%	100%	94.1%	100%	89.2%	–	90.1%	91.8%	105%	97.1%	91.2%	86.3%	101%	99.3%	100%	63.6%	105%	94.5%	113%
Cc1ccc(/C=C(\C#N)n2nc3cccc(F)c3n2)cc1	82.6%	114%	74.7%	96.6%	86.3%	102%	89.9%	83.7%	86.2%	96.2%	95.5%	95.3%	–	90.8%	79.7%	58.8%	56%	104%	102%	–
O=S(=O)(NCCCNc1cc(-c2c(-c3cccc(O)c3)nc3sccn23)ccn1)c1cccc2ccccc12	24.4%	36.1%	4.78% (active)	66.5%	46.2%	–	37.3%	39%	33%	67.3%	59.8%	21.1%	27.6%	82.7%	38.9%	36.1%	59%	21.2%	26.4%	–
COc1ccc(N2C(=O)C(Oc3ccccc3)C2c2ccc(C)cc2)cc1 (stereo not given)	91.2%	97.8%	97.7%	101%	90.1%	–	104%	102%	98.1%	99.5%	106%	104%	91.9%	126%	95.7%	93%	77.9%	101%	101%	88.8%
Cc1ccc(C(CC(=O)O)c2c(C)[nH][nH]c2=O)cc1 (stereo not given)	103%	113%	92.9%	98.5%	96.4%	–	102%	96.1%	95.5%	110%	113%	98.2%	93%	98.6%	104%	101%	112%	97.1%	98.8%	105%
CCCCCCNC(=O)Oc1ccc(/C(=C(\C)c2ccc(OC)cc2)c2ccc(OCCN3CCCCC3)cc2)cc1	2.35% (active)	4.52% (active)	69.4%	83.9%	54.4%	–	57.6%	39.2%	24.5%	25.2%	69.2%	74.3%	21.6%	102%	84.2%	72.3%	88.1%	66.5%	41.8%	74%
Clc1ccc2c(c1)N(CCCN1CCCC1)c1ccccc1S2	17.6%	21%	75.4%	58.1%	36.9%	–	-86.5% (active)	-36.5% (active)	-52.5% (active)	42.3%	74%	15%	40.1%	82.9%	45%	56%	36.6%	36.3%	24.2%	51.6%
CCOC(=O)C1=C(N)Oc2c(sc3c(C)cccc23)C1c1ccc(F)cc1 (stereo not given)	6.3% (active)	2.47% (active)	-4.15% (active)	26.3%	19.4%	–	16.3%	17.4%	14%	56.8%	42.5%	30.5%	40.7%	76%	30.7%	2.3% (active)	-5.94% (active)	4.35% (active)	10.2%	44.9%
COc1cccc(OC)c1C(=O)N[C@@H]1C(=O)N2[C@@H]1SC(C)(C)[C@@H]2C(=O)O	108%	98.9%	98.9%	107%	106%	–	105%	109%	100%	105%	101%	97.7%	84.9%	106%	98.4%	94.2%	121%	99.8%	94.6%	104%
Cc1nc(/N=C(\N)NC(=O)Nc2ccccc2Cl)sc1C	30.1%	18%	-29.2% (active)	44.2%	29.2%	–	32.6%	45.7%	43.3%	63.2%	45.6%	42.7%	–	70.7%	52.3%	30.9%	-15.9% (active)	16.4%	43.6%	48.7%
O=C(Nc1ccc(OS(=O)(=O)c2ccc(F)cc2)cc1)c1ccc(Cl)cc1	89.9%	80.1%	114%	99.4%	100%	–	90.8%	96%	98.7%	107%	90.6%	95.7%	92.5%	95.6%	103%	105%	82.9%	98.7%	89.1%	101%
CCOC(=O)Cn1c(=O)c2c(c3ccccc3n2C)n2nnc(-c3ccccc3)c12	112%	100%	94.2%	104%	107%	–	98.4%	102%	91.1%	107%	98.3%	118%	–	120%	97.3%	96.8%	127%	282%	92.8%	95.1%
